Data taken from the supplement of paper PMC7366291.
Structures can show the parent of a compound that is named as a salt. ± gives the standard deviation or the standard deviation of the averaged measurements.

What was measured:
Conditions in all cases: 25 µM; exposure: 24-48 hpf
[1] = system: Danio rerio Tg(wt1b:EGFP) embryo, pronephros; assay: glomerular separation, fold change vs DMSO control; higher = glomeruli further apart (abnormal)
Method in brief: (§1)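 From 24 to 48 hpf, at 28.5°C, dechorionated Tg(wt1b:EGFP) zebrafish embryos sat in HEPES-buffered E3 with 0.003% PTU carrying 25 μM compound and 0.5% DMSO. Their pronephroi were imaged dorsally in 96-well plates filled with agarose, using 470 nm light and 10 z-slices. A Fiji macro measured distances and angles between 16 reference points that were set manually on maximum projections, and any value more than 2 SD from its feature mean was excluded. Features are expressed as fold change relative to the mean of DMSO-treated embryos imaged on the same day.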

[2] = system: Danio rerio Tg(wt1b:EGFP) embryo, pronephros; assay: glomerular width (mean of left and right), fold change vs DMSO control; higher = wider glomerulus
Method in brief: as §1

[3] = system: Danio rerio Tg(wt1b:EGFP) embryo, pronephros; assay: fraction of imaged embryos annotated as normal kidney; higher = less nephrotoxic; extreme values may be limits of the assay
Method in brief: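 Zebrafish embryos carrying Tg(wt1b:EGFP) were dechorionated and exposed to 25 μM compound (0.5% DMSO) between 24 and 48 hpf at 28.5°C. Their pronephroi were imaged by widefield fluorescence, and each embryo was classed by hand from maximum projections. The measure is the fraction of embryos per treatment falling in the normal-kidney category.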

[4] = system: Danio rerio Tg(wt1b:EGFP) embryo, pronephros; assay: pronephric angle neck segment to proximal convoluted tubule (mean of left and right), fold change vs DMSO control; higher = larger pronephric angle
Method in brief: as §1

Structure (SMILES)	glomerular separation [1]	glomerular width [2]	fraction of imaged embryos annotated as normal kidney [3]	pronephric angle neck segment [4]
CCN(CC)CCc1nc(-c2ccccc2)no1 [Oxalamine citrate salt]	0.929 ± 0.43	0.933 ± 0.016	0.917	0.893 ± 0.035
NCc1ccc(S(N)(=O)=O)cc1 [Mafenide hydrochloride]	0.887 ± 0.27	1.09 ± 0.019	0.833	0.9512 ± 0.0031
NCCCC[C@H](N[C@@H](CCc1ccccc1)C(=O)O)C(=O)N1CCC[C@H]1C(=O)O [Lisinopril]	1.16 ± 0.32	0.998 ± 0.058	0.833	1.02 ± 0.032
CCOC(=O)c1ccc(N)cc1 [Benzocaine]	1.45 ± 0.34	0.901 ± 0.021	0.833	1.02 ± 0.016
CCN(CCCCOC(=O)c1ccc(OC)c(OC)c1)C(C)Cc1ccc(OC)cc1 (centres undefined) [Mebeverine hydrochloride]	0.925 ± 0.3	0.986 ± 0.044	0.833	0.965 ± 0.017
CN(C)CCOC(C)(c1ccccc1)c1ccccn1 (centres undefined) [Doxylamine succinate]	1.15 ± 0.53	0.9589 ± 0.009	0.818	1.01 ± 0.065
Nc1nc(Cl)nc2c1ncn2[C@H]1C[C@H](O)[C@@H](CO)O1 [Cladribine]	0.896 ± 0.38	0.945 ± 0.021	0.909	1.005 ± 0.0066
CN(Cc1cnc2nc(N)nc(N)c2n1)c1ccc(C(=O)N[C@@H](CCC(=O)O)C(=O)O)cc1 [Methotrexate]	1.19 ± 0.59	1.0099 ± 0.0002	0.917	0.978 ± 0.014
CC(=O)OCC(=O)NCCCOc1cccc(CN2CCCCC2)c1 [Roxatidine Acetate hydrochloride]	1.07 ± 0.37	1 ± 0.03	0.667	1.01 ± 0.06
COc1ccccc1OCC(O)CO (centres undefined) [Guaifenesin]	1.21 ± 0.52	0.929 ± 0.12	0.917	1.07 ± 0.035
CCN1CCN(C(=O)N[C@@H](C(=O)N[C@@H]2C(=O)N3[C@@H]2SC(C)(C)[C@@H]3C(=O)O)c2ccccc2)C(=O)C1=O [Piperacillin sodium salt]	1.07 ± 0.47	0.991 ± 0.063	0.667	1.01 ± 0.046
CCCCC1(COC(=O)CCC(=O)O)C(=O)N(c2ccccc2)N(c2ccccc2)C1=O [Suxibuzone]	1.48 ± 0.71	0.92 ± 0.016	0.75	0.992 ± 0.016
CC(=O)OCC(=O)[C@@]12OC3(CCCC3)O[C@@H]1C[C@H]1[C@@H]3CCC4=CC(=O)C=C[C@]4(C)[C@@]3(F)[C@@H](O)C[C@@]12C [Amcinonide]	1.06 ± 0.48	1.22 ± 0.14	0.417	1.01 ± 0.019
CCc1c2c(nc3ccc(OC(=O)N4CCC(N5CCCCC5)CC4)cc13)-c1cc3c(c(=O)n1C2)COC(=O)[C@]3(O)CC [Irinotecan hydrochloride trihydrate]	1.09 ± 0.45	1.02 ± 0.022	0.667	1.02 ± 0.028
Cc1c(NC(=O)c2cccnc2)c(=O)n(-c2ccccc2)n1C [Nifenazone]	0.806 ± 0.28	1.03 ± 0.014	0.833	1 ± 0.023
COc1cc(C(=O)NC2CCCNC2)cc(OC)c1OC (centres undefined) [Troxipide]	1.14 ± 0.54	0.976 ± 0.011	0.917	0.953 ± 0.027
N=C(N)NC(=O)Cc1c(Cl)cccc1Cl [Guanfacine hydrochloride]	0.827 ± 0.15	1.08 ± 0.1	0.583	0.978 ± 0.025
CC[N+](C)(C)Cc1ccccc1Br [Bretylium tosylate]	0.631 ± 0.23	0.9664 ± 0.0094	1	0.982 ± 0.028
C[N+]1(C)CCC(=C(c2ccccc2)c2ccccc2)CC1 [Diphemanil methylsulfate]	1.35 ± 0.53	0.992 ± 0.041	0.75	1.02 ± 0.033
C=CCSCC1Nc2cc(Cl)c(S(N)(=O)=O)cc2S(=O)(=O)N1 (centres undefined) [Althiazide]	1.08 ± 0.28	0.962 ± 0.12	0.5	1.09 ± 0.083
Cn1ccnc1S [Methimazole]	1.23 ± 0.58	0.876 ± 0.045	0.818	1.11 ± 0.064
CC(=O)CC(c1ccccc1)c1c(O)c2ccccc2oc1=O (centres undefined) [Warfarin]	1.14 ± 0.45	0.797 ± 0.048	0.333	1.25 ± 0.027
CC1(C)O[C@@H]2C[C@H]3[C@@H]4C[C@H](F)C5=CC(=O)C=C[C@]5(C)[C@@]4(F)[C@@H](O)C[C@]3(C)[C@]2(C(=O)CO)O1 [Fluocinolone acetonide]	1.23 ± 0.54	1.26 ± 0.028	0.0833	1.02 ± 0.065
Cc1ccc(S(=O)(=O)NC(=O)NN2CCCCCC2)cc1 [Tolazamide]	0.828 ± 0.19	0.948 ± 0.015	0.917	0.972 ± 0.023
CC(C)(C)NC(=O)[C@@H]1CN(Cc2cccnc2)CCN1C[C@@H](O)C[C@@H](Cc1ccccc1)C(=O)N[C@H]1c2ccccc2C[C@H]1O [Indinavir sulfate]	1.35 ± 0.6	0.851 ± 0.062	1	1.101 ± 0.002
CC=CC1=C(C(=O)O)N2C(=O)[C@@H](NC(=O)[C@H](N)c3ccc(O)cc3)[C@H]2SC1 [Cefprozil]	0.967 ± 0.4	1.086 ± 0.0056	0.917	0.965 ± 0.061
